# Publication PMC7862700, “An all-to-all approach to the identification of sequence-specific readers for epigenetic DNA modifications on cytosine”
# Experiments:
# Assay in all cases: DAPPL (digital affinity profiling via proximity ligation, sequencing); 10 mM Tris-HCl pH 7.5, 50 mM NaCl, 1 mM DTT, 4% glycerol, room temperature, 30 min; GST-TFs on glutathione beads, 16-mer random dsDNA library, 0.1% formaldehyde crosslink after washing; high values mean tight binding
# Conditions in all cases: protein: recombinant; tags: N-terminal GST; dsDNA, one strand shown
# FLI1 = molecular target: T1, FLI1 (Homo sapiens, UniProt Q01543 1-452)
# T1 sequence: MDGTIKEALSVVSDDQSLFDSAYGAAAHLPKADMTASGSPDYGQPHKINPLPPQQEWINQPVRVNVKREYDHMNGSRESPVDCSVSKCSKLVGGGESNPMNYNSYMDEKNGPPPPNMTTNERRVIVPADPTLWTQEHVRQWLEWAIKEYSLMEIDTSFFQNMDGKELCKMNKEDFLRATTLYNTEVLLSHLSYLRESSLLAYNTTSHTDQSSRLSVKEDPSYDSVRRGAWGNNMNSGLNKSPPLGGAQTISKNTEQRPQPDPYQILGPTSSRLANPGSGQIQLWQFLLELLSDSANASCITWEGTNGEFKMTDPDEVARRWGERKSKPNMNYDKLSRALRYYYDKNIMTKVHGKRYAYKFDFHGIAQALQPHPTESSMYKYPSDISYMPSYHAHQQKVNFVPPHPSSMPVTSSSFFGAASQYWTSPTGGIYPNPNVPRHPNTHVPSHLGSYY
# Summary of the method: (§1)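 Binding signal is defined as a hexamer's read frequency for one factor over its frequency for the tag-only sample. To obtain reads, GST-fused human transcription factors were expressed in yeast, captured on glutathione beads, barcoded with DNA and pooled with that sample. Pools met 200 nmole of a 16-mer random double-stranded DNA library in Tris/NaCl/DTT/glycerol buffer for 30 min at room temperature before washing, 0.1% formaldehyde crosslinking, proximity ligation (BsaI/T4 ligase, 1 h, 37 °C), PCR and Illumina NextSeq500 sequencing.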
# ELK1 = molecular target: T2, ELK1 (Homo sapiens, UniProt P19419 1-428)
# T2 sequence: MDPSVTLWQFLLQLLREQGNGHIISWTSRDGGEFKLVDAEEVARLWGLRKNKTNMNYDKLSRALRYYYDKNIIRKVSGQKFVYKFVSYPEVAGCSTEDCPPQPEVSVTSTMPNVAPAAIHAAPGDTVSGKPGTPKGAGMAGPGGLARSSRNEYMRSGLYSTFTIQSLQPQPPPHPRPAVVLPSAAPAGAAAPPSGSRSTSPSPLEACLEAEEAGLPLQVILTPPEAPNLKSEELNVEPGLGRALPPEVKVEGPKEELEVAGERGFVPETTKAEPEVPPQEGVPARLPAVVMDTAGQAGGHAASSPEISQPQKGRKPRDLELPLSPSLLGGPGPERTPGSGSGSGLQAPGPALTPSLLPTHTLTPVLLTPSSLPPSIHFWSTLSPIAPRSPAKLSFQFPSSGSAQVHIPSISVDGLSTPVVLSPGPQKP
# Summary of the method: as §1
# GABPA = molecular target: T3, GABPA (Homo sapiens, UniProt Q06546 1-454)
# T3 sequence: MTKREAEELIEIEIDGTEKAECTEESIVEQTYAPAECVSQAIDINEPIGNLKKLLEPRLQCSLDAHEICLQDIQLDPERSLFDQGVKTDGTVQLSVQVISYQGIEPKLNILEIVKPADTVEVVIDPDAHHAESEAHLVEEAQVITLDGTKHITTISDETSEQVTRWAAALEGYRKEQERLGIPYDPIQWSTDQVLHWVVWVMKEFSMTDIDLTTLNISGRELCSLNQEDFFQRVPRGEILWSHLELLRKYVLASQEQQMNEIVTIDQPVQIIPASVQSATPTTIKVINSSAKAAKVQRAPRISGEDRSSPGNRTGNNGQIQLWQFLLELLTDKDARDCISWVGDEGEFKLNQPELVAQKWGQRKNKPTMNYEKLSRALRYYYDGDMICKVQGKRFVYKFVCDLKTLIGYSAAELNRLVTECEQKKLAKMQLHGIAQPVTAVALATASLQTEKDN
# Summary of the method: as §1
# ERG = molecular target: T4, ERG (Homo sapiens, UniProt P11308 1-479)
# T4 sequence: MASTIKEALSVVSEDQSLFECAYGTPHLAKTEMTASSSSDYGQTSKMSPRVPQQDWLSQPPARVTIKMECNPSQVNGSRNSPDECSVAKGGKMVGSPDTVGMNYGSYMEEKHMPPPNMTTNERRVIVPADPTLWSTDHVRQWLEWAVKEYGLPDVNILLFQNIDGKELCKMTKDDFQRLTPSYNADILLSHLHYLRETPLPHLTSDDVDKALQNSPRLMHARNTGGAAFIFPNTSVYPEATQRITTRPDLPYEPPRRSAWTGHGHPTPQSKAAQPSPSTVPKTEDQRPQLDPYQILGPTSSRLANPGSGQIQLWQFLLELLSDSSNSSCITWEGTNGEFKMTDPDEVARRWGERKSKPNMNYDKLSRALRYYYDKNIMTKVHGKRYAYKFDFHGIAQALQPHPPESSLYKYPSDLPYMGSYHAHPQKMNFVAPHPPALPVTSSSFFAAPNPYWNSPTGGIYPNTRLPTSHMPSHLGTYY
# Summary of the method: as §1
# ELF1 = ELF1 (Homo sapiens, UniProt P32519 1-619)
# Sequence of ELF1 (P32519 whole entry): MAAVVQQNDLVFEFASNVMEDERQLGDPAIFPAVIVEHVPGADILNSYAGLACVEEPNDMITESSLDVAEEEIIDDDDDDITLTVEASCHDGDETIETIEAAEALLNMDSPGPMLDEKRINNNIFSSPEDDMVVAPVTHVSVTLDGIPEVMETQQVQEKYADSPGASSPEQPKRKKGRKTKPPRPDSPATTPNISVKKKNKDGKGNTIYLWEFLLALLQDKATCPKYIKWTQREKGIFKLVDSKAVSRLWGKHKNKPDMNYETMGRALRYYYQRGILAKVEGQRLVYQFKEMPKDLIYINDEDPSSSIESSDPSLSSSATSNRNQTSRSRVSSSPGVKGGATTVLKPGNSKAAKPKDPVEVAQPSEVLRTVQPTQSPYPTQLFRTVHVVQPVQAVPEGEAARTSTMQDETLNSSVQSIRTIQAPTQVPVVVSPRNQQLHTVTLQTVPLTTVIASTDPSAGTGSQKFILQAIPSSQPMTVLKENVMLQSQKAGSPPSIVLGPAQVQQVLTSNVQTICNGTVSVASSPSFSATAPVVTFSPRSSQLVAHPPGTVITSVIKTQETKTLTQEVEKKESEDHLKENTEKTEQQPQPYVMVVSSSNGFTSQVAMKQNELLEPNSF
# Summary of the method: as §1
# EHF = molecular target: T5, EHF (Homo sapiens, UniProt Q9NZC4 1-300)
# T5 sequence: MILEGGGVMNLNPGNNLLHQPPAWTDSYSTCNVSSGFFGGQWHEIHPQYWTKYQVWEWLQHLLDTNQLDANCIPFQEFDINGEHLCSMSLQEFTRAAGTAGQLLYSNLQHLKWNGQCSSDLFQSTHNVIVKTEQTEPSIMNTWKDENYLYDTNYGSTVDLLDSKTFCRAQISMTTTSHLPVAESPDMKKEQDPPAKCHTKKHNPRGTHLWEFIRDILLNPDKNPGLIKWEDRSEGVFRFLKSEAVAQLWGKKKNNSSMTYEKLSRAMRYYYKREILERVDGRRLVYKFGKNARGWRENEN
# Summary of the method: as §1
# SPI1 = SPI1 (Homo sapiens, UniProt P17947 1-270)
# Summary of the method: as §1
# SPIB = SPIB (Homo sapiens, UniProt Q01892 1-262)
# Sequence of SPIB (Q01892 whole entry): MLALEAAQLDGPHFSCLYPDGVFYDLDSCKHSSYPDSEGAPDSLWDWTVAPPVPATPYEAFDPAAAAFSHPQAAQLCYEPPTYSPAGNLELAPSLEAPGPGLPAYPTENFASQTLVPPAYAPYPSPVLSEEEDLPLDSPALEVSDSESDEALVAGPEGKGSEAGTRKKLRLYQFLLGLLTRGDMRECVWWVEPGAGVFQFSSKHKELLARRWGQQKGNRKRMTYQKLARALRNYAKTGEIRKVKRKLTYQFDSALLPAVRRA
# Summary of the method: as §1
# ELK3 = molecular target: T6, ELK3 (Homo sapiens, UniProt P41970 1-407)
# T6 sequence: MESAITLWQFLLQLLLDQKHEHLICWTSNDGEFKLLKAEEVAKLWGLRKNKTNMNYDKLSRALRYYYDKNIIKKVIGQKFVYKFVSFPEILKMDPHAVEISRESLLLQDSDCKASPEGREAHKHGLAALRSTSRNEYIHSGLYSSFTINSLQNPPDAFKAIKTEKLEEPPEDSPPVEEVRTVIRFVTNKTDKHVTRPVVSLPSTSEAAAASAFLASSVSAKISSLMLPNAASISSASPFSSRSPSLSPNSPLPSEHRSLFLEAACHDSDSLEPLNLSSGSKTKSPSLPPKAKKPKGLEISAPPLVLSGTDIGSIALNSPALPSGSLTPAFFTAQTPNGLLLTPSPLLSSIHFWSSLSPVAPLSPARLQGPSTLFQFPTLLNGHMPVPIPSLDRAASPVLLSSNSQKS
# Summary of the method: as §1
# ETV5 = ETV5 (Homo sapiens, UniProt P41161 1-510)
# Sequence of ETV5 (P41161 whole entry): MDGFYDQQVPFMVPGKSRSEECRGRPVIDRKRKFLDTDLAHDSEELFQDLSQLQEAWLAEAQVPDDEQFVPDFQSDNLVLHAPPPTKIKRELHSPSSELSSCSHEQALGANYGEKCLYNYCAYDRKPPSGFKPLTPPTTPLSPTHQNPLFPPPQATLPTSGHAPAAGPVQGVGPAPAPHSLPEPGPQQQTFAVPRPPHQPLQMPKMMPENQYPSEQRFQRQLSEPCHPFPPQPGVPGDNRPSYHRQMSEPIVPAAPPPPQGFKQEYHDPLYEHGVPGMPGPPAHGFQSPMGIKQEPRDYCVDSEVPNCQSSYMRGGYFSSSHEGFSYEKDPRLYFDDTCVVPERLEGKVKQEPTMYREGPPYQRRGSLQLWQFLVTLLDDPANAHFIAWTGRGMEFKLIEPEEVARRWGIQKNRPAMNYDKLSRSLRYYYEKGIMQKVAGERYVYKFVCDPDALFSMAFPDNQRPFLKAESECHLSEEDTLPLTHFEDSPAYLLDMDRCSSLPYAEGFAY
# Summary of the method: as §1
# SPIC = molecular target: T7, SPIC (Homo sapiens, UniProt Q8N5J4 1-248)
# T7 sequence: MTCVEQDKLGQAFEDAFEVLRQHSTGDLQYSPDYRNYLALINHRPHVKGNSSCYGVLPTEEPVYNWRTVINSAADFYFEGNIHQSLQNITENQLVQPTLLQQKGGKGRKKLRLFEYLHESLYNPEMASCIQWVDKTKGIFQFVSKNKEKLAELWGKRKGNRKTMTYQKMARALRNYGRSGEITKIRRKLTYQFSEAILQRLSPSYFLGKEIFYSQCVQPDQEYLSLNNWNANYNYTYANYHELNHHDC
# Summary of the method: as §1
# ELF4 = ELF4 (Homo sapiens, UniProt Q99607 1-663)
# Sequence of ELF4 (Q99607 whole entry): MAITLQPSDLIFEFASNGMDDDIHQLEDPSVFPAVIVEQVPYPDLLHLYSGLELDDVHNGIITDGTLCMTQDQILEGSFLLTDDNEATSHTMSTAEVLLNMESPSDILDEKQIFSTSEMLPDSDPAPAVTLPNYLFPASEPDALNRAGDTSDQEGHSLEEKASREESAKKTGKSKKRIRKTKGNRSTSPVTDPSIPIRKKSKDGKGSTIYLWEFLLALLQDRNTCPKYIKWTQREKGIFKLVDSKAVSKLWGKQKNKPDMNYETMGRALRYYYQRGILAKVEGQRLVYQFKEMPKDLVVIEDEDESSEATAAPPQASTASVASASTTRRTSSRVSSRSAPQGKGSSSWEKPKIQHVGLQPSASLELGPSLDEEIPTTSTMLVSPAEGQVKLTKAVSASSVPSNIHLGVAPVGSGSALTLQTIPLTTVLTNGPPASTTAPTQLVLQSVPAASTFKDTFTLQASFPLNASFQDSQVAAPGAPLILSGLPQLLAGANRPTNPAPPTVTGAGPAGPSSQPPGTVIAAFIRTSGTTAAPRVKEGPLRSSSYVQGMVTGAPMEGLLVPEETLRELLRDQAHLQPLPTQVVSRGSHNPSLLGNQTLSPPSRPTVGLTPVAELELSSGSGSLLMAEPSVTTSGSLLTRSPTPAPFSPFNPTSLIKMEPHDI
# Summary of the method: as §1
# ETV1 = ETV1 (Homo sapiens, UniProt P50549 1-477)
# Sequence of ETV1 (P50549 whole entry): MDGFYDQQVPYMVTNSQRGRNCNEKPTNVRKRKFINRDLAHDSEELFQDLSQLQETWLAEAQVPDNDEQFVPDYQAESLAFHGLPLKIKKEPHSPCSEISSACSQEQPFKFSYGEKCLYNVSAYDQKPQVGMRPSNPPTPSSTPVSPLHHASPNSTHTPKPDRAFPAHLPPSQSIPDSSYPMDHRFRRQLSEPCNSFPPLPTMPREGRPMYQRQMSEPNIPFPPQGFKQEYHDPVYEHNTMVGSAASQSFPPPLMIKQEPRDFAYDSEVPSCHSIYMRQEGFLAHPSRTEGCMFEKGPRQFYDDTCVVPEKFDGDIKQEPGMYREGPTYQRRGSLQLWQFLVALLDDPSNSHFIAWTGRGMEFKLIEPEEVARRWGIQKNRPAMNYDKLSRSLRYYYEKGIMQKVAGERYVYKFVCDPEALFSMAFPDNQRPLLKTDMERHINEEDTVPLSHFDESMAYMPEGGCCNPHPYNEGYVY
# Summary of the method: as §1
# ERF = molecular target: T8, ERF (Homo sapiens, UniProt P50548 1-548)
# T8 sequence: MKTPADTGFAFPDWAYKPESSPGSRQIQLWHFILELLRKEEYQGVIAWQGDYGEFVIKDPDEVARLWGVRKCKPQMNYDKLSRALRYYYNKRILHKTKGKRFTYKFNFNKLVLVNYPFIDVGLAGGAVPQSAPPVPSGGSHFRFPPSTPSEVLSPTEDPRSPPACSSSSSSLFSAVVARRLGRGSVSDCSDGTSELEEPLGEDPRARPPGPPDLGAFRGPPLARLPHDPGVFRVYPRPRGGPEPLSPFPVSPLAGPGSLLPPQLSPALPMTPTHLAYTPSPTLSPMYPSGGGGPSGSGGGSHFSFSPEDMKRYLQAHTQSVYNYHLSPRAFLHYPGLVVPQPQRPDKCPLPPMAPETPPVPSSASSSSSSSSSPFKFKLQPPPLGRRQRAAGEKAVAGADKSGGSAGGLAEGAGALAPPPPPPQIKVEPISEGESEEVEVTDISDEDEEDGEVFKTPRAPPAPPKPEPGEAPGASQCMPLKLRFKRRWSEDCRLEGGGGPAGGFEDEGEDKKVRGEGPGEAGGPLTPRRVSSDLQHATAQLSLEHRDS
# Summary of the method: as §1
# ETV3L = molecular target: T9, ETV3L (Homo sapiens, UniProt Q6ZN32 1-361)
# T9 sequence: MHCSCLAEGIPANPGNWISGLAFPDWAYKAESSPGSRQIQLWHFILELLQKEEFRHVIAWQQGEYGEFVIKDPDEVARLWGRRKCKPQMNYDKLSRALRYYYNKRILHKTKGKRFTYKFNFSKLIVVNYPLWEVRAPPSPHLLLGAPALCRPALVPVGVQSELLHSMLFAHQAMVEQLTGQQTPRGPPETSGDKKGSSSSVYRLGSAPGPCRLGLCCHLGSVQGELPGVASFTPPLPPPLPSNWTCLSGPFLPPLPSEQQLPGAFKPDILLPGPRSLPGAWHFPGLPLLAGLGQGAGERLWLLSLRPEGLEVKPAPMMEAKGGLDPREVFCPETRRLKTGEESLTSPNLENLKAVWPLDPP
# Summary of the method: as §1
# ETS2 = molecular target: T10, ETS2 (Homo sapiens, UniProt P15036 1-469)
# T10 sequence: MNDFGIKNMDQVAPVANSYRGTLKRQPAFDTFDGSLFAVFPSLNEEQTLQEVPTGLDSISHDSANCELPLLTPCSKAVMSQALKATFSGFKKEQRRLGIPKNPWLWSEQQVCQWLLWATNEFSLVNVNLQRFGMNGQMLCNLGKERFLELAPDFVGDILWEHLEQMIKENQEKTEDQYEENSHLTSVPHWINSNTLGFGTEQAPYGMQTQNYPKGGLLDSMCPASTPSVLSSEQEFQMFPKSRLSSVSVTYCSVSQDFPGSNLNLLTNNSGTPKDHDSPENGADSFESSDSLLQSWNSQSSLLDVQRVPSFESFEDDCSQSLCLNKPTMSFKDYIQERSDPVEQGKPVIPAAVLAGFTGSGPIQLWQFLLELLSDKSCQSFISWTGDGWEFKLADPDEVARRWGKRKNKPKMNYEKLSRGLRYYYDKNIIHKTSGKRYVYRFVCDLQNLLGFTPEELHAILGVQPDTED
# Summary of the method: as §1
# SPDEF = molecular target: T11, SPDEF (Homo sapiens, UniProt O95238 1-335)
# T11 sequence: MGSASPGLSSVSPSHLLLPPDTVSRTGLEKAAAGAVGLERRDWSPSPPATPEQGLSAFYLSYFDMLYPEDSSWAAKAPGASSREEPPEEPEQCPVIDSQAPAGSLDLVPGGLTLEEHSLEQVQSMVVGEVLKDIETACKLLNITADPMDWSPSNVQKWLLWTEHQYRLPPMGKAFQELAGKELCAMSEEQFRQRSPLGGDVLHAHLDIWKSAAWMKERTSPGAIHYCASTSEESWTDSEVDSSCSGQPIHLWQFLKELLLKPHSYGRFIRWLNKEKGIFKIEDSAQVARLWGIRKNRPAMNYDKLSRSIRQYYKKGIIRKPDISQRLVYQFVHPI
# Summary of the method: as §1
# ETV3 = molecular target: T12, ETV3 (Homo sapiens, UniProt P41162-2 1-143)
# T12 sequence: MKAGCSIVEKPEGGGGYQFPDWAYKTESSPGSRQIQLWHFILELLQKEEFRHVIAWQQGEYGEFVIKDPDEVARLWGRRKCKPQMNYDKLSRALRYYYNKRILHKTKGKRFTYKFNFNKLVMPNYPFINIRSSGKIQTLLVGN
# Summary of the method: as §1
# ETV6 = ETV6 (Homo sapiens, UniProt P41212 1-452)
# Sequence of ETV6 (P41212 whole entry): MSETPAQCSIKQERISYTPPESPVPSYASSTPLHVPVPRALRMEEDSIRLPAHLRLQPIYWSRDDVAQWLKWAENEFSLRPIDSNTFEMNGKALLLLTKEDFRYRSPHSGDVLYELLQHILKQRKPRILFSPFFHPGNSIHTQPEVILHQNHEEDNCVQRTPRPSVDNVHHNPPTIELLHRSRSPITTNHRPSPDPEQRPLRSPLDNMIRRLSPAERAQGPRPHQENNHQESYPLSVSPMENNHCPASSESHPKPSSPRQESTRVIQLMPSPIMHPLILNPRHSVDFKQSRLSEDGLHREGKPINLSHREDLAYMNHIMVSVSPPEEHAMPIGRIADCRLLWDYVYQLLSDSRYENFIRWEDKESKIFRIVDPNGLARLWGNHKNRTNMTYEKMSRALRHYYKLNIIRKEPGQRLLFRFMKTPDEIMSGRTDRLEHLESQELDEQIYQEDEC
# Summary of the method: as §1
sequence,measurement,setting,value
ACGGCA,binding signal,FLI1,"1.04 fold enrichment (6-mer frequency, TF over GST control)"
same,binding signal,ELK1,"1.01 fold enrichment (6-mer frequency, TF over GST control)"
same,binding signal,GABPA,"1.1 fold enrichment (6-mer frequency, TF over GST control)"
same,binding signal,ERG,"1.03 fold enrichment (6-mer frequency, TF over GST control)"
same,binding signal,ELF1,"1.04 fold enrichment (6-mer frequency, TF over GST control)"
same,binding signal,EHF,"1.11 fold enrichment (6-mer frequency, TF over GST control)"
same,binding signal,SPI1,"1.05 fold enrichment (6-mer frequency, TF over GST control)"
same,binding signal,SPIB,"1.1 fold enrichment (6-mer frequency, TF over GST control)"
same,binding signal,ELK3,"1.01 fold enrichment (6-mer frequency, TF over GST control)"
same,binding signal,ETV5,"1.13 fold enrichment (6-mer frequency, TF over GST control)"
same,binding signal,SPIC,"1.05 fold enrichment (6-mer frequency, TF over GST control)"
same,binding signal,ELF4,"1.06 fold enrichment (6-mer frequency, TF over GST control)"
same,binding signal,ETV1,"1.03 fold enrichment (6-mer frequency, TF over GST control)"
same,binding signal,ERF,"1.01 fold enrichment (6-mer frequency, TF over GST control)"
same,binding signal,ETV3L,"1.1 fold enrichment (6-mer frequency, TF over GST control)"
same,binding signal,ETS2,"1.09 fold enrichment (6-mer frequency, TF over GST control)"
same,binding signal,SPDEF,"1.11 fold enrichment (6-mer frequency, TF over GST control)"
same,binding signal,ETV3,"1.06 fold enrichment (6-mer frequency, TF over GST control)"
same,binding signal,ETV6,"1.14 fold enrichment (6-mer frequency, TF over GST control)"
